Compound activity: PubChem, Buhrlage Lab, Dana-Farber Cancer Institute and Novartis Institutes for BioMedical Research (Cambridge, Mass)
USP17 block – human USP17-like deubiquitinase inhibition | A8MUK1 | purified USP17, Ub-rhodamine cleavage fluorescence, 3 h | inhibition, % at 50 µM | 47,000 tested, 6.5% active | AID 1645855
USP28 block – inhibitors of human USP28 deubiquitinase | 47,000 tested, 3% active | purified USP28, Ub-rhodamine cleavage fluorescence, 30 min | inhibition, % at 25 µM | Q96RU2
USP30 inh – blocks human USP30 ubiquitin-rhodamine cleavage | Q70CQ3 | purified USP30, Ub-rhodamine cleavage fluorescence | 47,000 tested, 5.3% active | AID 1645860 | inhibition, % at 25 µM
OTUD3 block – inhibitors of human OTUD3 deubiquitinase. Q5T2D3. purified OTUD3, Ub-rhodamine fluorescence, 2 h. inhibition, % at 25 µM. 47,000 tested, 0.7% active
* = called active by the depositor; i = inactive; . = no result shown. The list is not random: actives were taken first. Their share in the collection is about 11%. Rule as the data show it: active = inhibition above about 30%; inactive = the rest.

SMILES	USP17 block	USP28 block	USP30 inh	OTUD3 block
COc1ccc(CCN2C[C@@]34CN(C(=O)c5ccncc5)C[C@@H](C[C@@H]3S2(=O)=O)O4)cc1	-8	2	0	4
CCOC(=O)N1CCC(NC(=O)c2cn(-c3ccccc3Cl)nn2)CC1	-7	0	-5	-2
O=c1c(NCCCN2CCCC2)nc2ccncc2n1Cc1ccccc1	58*	-6	0	-18
CCOc1cc(C2c3c(oc4ccccc4c3=O)C(=O)N2c2nc3ccc(C)cc3s2)ccc1O (centres undefined)	23	8	35*	1
CCc1ccc(C(=O)NC2=NC(c3ccc(OC)cc3)CC(=O)N2)cc1 (centres undefined)	29	0	1	-7
Cc1nc(-c2ccc(NC(=O)N3CCC(Cc4ccccc4)CC3)cc2)no1	9	39*	10	8
Cc1nnc(-c2cccc(S(=O)(=O)N3CCCC3c3ccc(F)cc3)c2)o1 (centres undefined)	2	1	-23	0
CC(=O)Nc1ccc(-n2cnc(C(=O)NC3CCCC3)c2)nc1	-7	1	-1	2
Cn1c(N2CCN(C(=O)c3ccc(Cl)cc3)CC2)cc(=O)n(C)c1=O	0	-5	0	-6
COc1ccccc1C1(c2nnc(C(C)Oc3ccc(F)cc3)o2)CCOCC1 (centres undefined)	3	-1	1	-1
Cc1ccc(CNC(=O)c2cc3occc3c(Nc3ccccc3)n2)cc1	49*	-17	-186	-16
O=C(COc1cccc(C(=O)NCc2ccccc2)c1)Nc1ccc(Oc2ccccc2)cc1	40*	20	56*	40*
COc1cccc(C(=O)Oc2ccc3c(=O)c(-c4ccc(OC)c(OC)c4)coc3c2)c1	79*	-4	12	-6
c1ccc(-c2cc3c(NCC4CCCO4)ncnc3s2)cc1 (centres undefined)	-2	0	-4	0
O=C1C/C(=C\c2cccc(Br)c2)Cc2ccccc21	14	34*	21	22
Cc1cc(C)n2nc(NCc3ccc(Br)cc3)nc2n1	-2	26	9	2
CC(C)n1nnc2cc(S(=O)(=O)N3CCCC(C(=O)NCCc4ccco4)C3)ccc21 (centres undefined)	42*	7	-30	4
CC(C)OCCCn1c(=O)c2ccccc2n2c(CCC(=O)NCc3ccc4c(c3)OCO4)nnc12	29	19	40*	21
Cc1nnc(-c2cn(CC(=O)N3CCc4ccccc43)c3ccccc23)o1	29	1	-7	3
COc1ccc(NC(=O)Cn2c(=O)n(CCC(=O)NCc3ccccc3)c(=O)c3sccc32)cc1Cl	47*	2	15	5
CCOc1ccc(N2C(=O)N(CC(=O)c3ccc(F)cc3)c3ccccc3S2(=O)=O)cc1	13	14	13	7
COc1ccc(OC)c(NC(=O)CN2CCC(c3nc4ccccc4[nH]3)CC2)c1	-14	-5	-36	-13
O=C(COC(=O)c1ccc2c(c1)OCO2)Nc1ccc(N2CCCCC2)cc1	33*	6	-8	-10
COc1ccc(NC(=O)CSc2nnc(-c3ccc(F)cc3)c3ccccc23)c(OC)c1	12	39*	-9	8
Cc1cccc(-c2nnc(SCC(=O)Nc3ccc4[nH]c(=O)[nH]c4c3)n2C)c1	14	2	11	-1
SMILES	USP17 block	USP28 block	USP30 inh	OTUD3 block
CC(C)=CCC/C(C)=C/COc1ccc(/C=C2\C(=O)N(O)[C@@H](C)C(=O)N2O)cc1	4	47*	33*	6
CC1Cc2cc(S(=O)(=O)N3CCCCCC3)ccc2N1C(=O)C1CC1 (centres undefined)	-6	17	-7	-2
O=C(Nc1ccc2c(c1)OCCO2)c1cccc2nc3ccccc3nc12	41*	30	75*	31*
Cc1cccc(C(=O)Nc2cccc(SC(C(=O)Nc3ccc(Cl)c(C(=O)O)c3)c3ccccc3)c2)c1 (centres undefined)	80*	44*	47*	21
O=C(Nc1ccccn1)C12CCC(CC1)C2	11	6	11	13
COc1ccccc1CNC(=O)c1ccccc1OCc1ccc(F)cc1	27	29	38*	27
COc1cc(NC(=O)c2cc(-c3ccncc3)n(-c3ccccc3)n2)cc(OC)c1	4	40*	11	13
CC(C)c1ccc(CNC(=O)c2nc3ccccc3[nH]2)cc1	50*	7	3	1
COc1ccc(C2C3=C(CC(c4ccccc4)CC3=O)Nc3ccc(C)cc3N2C(=O)C2CC2)cc1 (centres undefined)	21	10	15	12
Cc1ccc(NC(=O)C2CCN(c3cncnc3N3CCCC3)CC2)cc1	-18	90*	0	-9
O=C(c1cnn2c(-c3ccc(F)cc3)ccnc12)N1CCCC(O)CC1 (centres undefined)	19	8	14	16
COC1=CC(=O)c2c(O)c3c(c(C)c2C1=O)C[C@@]1(O)[C@H](O[C@H]2CC[C@H](O[C@H]4C[C@@](C)(O)[C@H](OC(=O)c5c(C)ccc(C)c5O)[C@H](C)O4)[C@@H](C)O2)C(=O)C(C(C)=O)=C(O)[C@@]1(O)C3=O	22	63*	-79	53*
CN1CCCN(C(=O)c2c3c(NCc4ccccc4)ncnc3n3ccccc23)CC1	-103	-120	-411	-86
Cc1ccc(C2/C(=C(\O)c3ccc(F)cc3)C(=O)C(=O)N2c2nc3ccc(F)cc3s2)cc1 (centres undefined)	.	10	1	-4
Cc1nn(-c2cc(N3CCCCC3)ncn2)c(C)c1CCC(=O)NCc1ccccc1	-8	-3	-33	-2
COc1ccc(C(C)=O)cc1CC(=O)Nc1nc2ccccc2[nH]1	59*	24	21	5
Cc1cc(C)c(C)c(Oc2coc3cc(O)ccc3c2=O)c1	6	34*	7	6
O=C(NCC1CCCO1)c1cc2c(cn1)[nH]c1ccccc12 (centres undefined)	-38	34*	-59	-9
CCOc1cccc2nnc(NC(=O)Nc3ccccc3CC)n12	56*	10	54*	0
CSC1SCC2C(=O)N(C)C(C(C)C(C)C)C(=O)OCC(NC(=O)c3cnc4ccccc4n3)C(=O)NC(C)C(=O)N(C)C1C(=O)N(C)C(C(C)C(C)C)C(=O)OCC(NC(=O)c1cnc3ccccc3n1)C(=O)NC(C)C(=O)N2C (centres undefined)	18	8	14	2
O=C(CCCn1c(=O)c2ccccc2n(CC(=O)NCc2ccccc2Cl)c1=O)NCc1ccc2c(c1)OCO2	27	33*	66*	26
O=C(COc1ccc(F)cc1)Oc1ccc(-n2cnnn2)cc1	5	20	30*	16
COCCNc1nc2c(-c3cccc(C(F)(F)F)c3)nnn2c2ccccc12	13	11	32*	13
Cc1ccccc1OCCn1c(=O)c(C#N)c2n(c1=O)CCC2	2	-12	-93	-18
COc1ccc(NC(=O)CSc2n[nH]c(C(C)C)n2)c(OC)c1	-7	-11	2	-7
